Measurements taken from PubChem BioAssay AID1159580 (chemical genetic matrix, 2015).
Several values for one entry are separate records, joined by “and”; a condition that tells them apart may be missing. Equal entries are not always repeated. Screen size: about 5,500 compounds; about 2,000 (36%) were called active. About 18% were inconclusive and are not listed. Rule as the data show it: active = normalized growth mostly below about 0.91 (no sharp cut-off); inconclusive = no clear call, values can overlap the other calls; inactive = mostly above about 0.92. Some of the results follow.

Test: chemical genetic growth profiling, strain panel (AID 1159580);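 also: tested at 20 µM; growth read once vehicle control cultures reached saturation at 30 °C; 1 = growth at the plate median or of vehicle wells; lower values mean less growth of the strain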
Conditions: S. cerevisiae deletion strains, growth OD

Measured: normalized growth

CC[C@H]1CN2CCc3cc(OC)c(OC)cc3C2C[C@@H]1CC1NCCc2cc(OC)c(OC)cc21 (some centres undefined)
inactive: locus YAL021C, strain ccr4, active compounds read low 0.988 | locus YAL026C, strain drs2, active compounds read low 0.989 | locus YAL030W, strain snc1, active compounds read low 0.983 | locus YBL061C, strain skt5, active compounds read low 1 | locus YBR009C, strain hhf1, active compounds read low 0.971 | locus YBR021W, strain FUR4, active compounds read low 1.02 | locus YBR023C, strain chs3, active compounds read low 0.987 | locus YBR171W, strain sec66, active compounds read low 0.996 | locus YBR229C, strain ROT2, active compounds read low 0.997 | locus YBR231C, strain swc5, active compounds read low 0.993 | locus YBR279W, strain paf1, active compounds read low 0.979 | locus YCL011C, strain gbp2, active compounds read low 0.983 | locus YCL016C, strain dcc1, active compounds read low 0.996 | locus YCL029C, strain bik1, active compounds read low 0.989 | locus YCL069W, strain vba3, active compounds read low 0.98 | locus YCR088W, strain abp1, active compounds read low 0.995 | locus YDL005C, strain med2, active compounds read low 0.988 | locus YDL035C, strain GPR1, active compounds read low 1.01 | locus YDL040C, strain nat1, active compounds read low 0.965 | locus YDL074C, strain BRE1, active compounds read low 1 | locus YDL101C, strain DUN1, active compounds read low 1.01 | locus YDL134C, strain PPH21, active compounds read low 1 | locus YDL185W, strain tfp1, active compounds read low 1 | locus YDL192W, strain arf1, active compounds read low 0.987 | locus YDR001C, strain nth1, active compounds read low 0.982 | locus YDR069C, strain doa4, active compounds read low 0.946 | locus YDR101C, strain arx1, active compounds read low 0.988 | locus YDR137W, strain rgp1, active compounds read low 0.961 | locus YDR150W, strain NUM1, active compounds read low 1.02 | locus YDR159W, strain sac3, active compounds read low 0.899 | locus YDR162C, strain NBP2, active compounds read low 1.03 | locus YDR195W, strain ref2 0.914 | locus YDR297W, strain sur2, active compounds read low 0.979 | locus YDR318W, strain mcm21, active compounds read low 1.01 | locus YDR334W, strain swr1, active compounds read low 0.929 | locus YDR335W, strain msn5, active compounds read low 0.974 | locus YDR388W, active compounds read low 0.994 | locus YDR392W, strain spt3, active compounds read low 0.917 | locus YDR502C, strain sam2, active compounds read low 0.971 | locus YEL003W, strain gim4, active compounds read low 0.979 | locus YEL037C, strain rad23, active compounds read low 0.968 | locus YEL061C, strain CIN8 (second series), active compounds read low 0.978 | locus YEL061C, strain CIN8, active compounds read low 1.01 | locus YER015W, strain faa2, active compounds read low 0.979 | locus YER016W, strain bim1, active compounds read low 1.04 | locus YER110C, active compounds read low 0.996 | locus YER111C, strain swi4, active compounds read low 0.973 | locus YER155C, strain BEM2 (second series), active compounds read low 0.962 | locus YER155C, strain BEM2, active compounds read low 1.01 | locus YER167W, strain BCK2, active compounds read low 1.01 | locus YFR010W, strain ubp6, active compounds read low 0.956 | locus YGL078C, strain dbp3, active compounds read low 0.986 | locus YGL086W, strain mad1, active compounds read low 0.968 | locus YGL167C, strain pmr1, active compounds read low 0.96 | locus YGL173C, strain kem1, active compounds read low 0.962 | locus YGL227W, strain vid30, active compounds read low 0.983 | locus YGL240W, strain doc1, active compounds read low 0.945 | locus YGL248W, strain PDE1, active compounds read low 1.02 | locus YGL253W, strain hxk2, active compounds read low 0.95 | locus YGR078C, strain PAC10, active compounds read low 1.02 | locus YGR135W, strain pre9, active compounds read low 1.01 | locus YGR252W, strain gcn5, active compounds read low 1 | locus YHR013C, strain ard1, active compounds read low 0.941 | locus YHR027C, strain rpn1, active compounds read low 0.985 | locus YHR030C, strain SLT2, active compounds read low 1.01 and 1.04 | locus YHR079C, strain IRE1 (second series), active compounds read low 1 | locus YHR079C, strain IRE1, active compounds read low 1.12 | locus YHR094C, strain hxt1, active compounds read low 0.997 | locus YHR129C, strain ARP1, active compounds read low 1.01 | locus YHR142W, strain chs7, active compounds read low 0.972 | locus YHR200W, strain rpn10, active compounds read low 1.01 | locus YIL066C, strain RNR3, active compounds read low 0.993 | locus YIL073C, strain SPO22, active compounds read low 1.02 | locus YIL125W, strain kgd1, active compounds read low 0.995 | locus YIR030C, strain dcg1, active compounds read low 0.994 | locus YJL092W, strain hpr5, active compounds read low 0.987 | locus YJL095W, strain BCK1 (second series), active compounds read low 0.977 | locus YJL095W, strain BCK1, active compounds read low 1.04 and 1.05 | locus YJL115W, strain asf1, active compounds read low 0.962 | locus YJL129C, strain trk1, active compounds read low 0.983 | locus YJL134W, strain LCB3, active compounds read low 1.01 | locus YJL154C, strain vps35, active compounds read low 0.979 | locus YJL164C, strain tpk1, active compounds read low 0.978 | locus YJL166W, strain qcr8, active compounds read low 0.962 | locus YJL168C, strain set2, active compounds read low 1 | locus YJL187C, strain SWE1 (second series), active compounds read low 1.02 | locus YJL187C, strain SWE1, active compounds read low 0.979 | locus YJR043C, strain POL32, active compounds read low 1.02 | locus YJR066W, strain TOR1, active compounds read low 0.996 | locus YKL068W, active compounds read low 1.01 | locus YKL085W, strain MDH1 (second series), active compounds read low 1.02 | locus YKL085W, strain MDH1, active compounds read low 1.02 | locus YKL160W, strain elf1, active compounds read low 1.01 | locus YKR001C, strain vps1, active compounds read low 1 | locus YKR026C, strain gcn3, active compounds read low 0.986 | locus YKR091W, strain srl3, active compounds read low 0.987 | locus YLL001W, strain dnm1, active compounds read low 0.985 | locus YLL026W, active compounds read low 0.992 | locus YLL041C, strain sdh2, active compounds read low 0.989 | locus YLR027C, strain aat2, active compounds read low 0.989 | locus YLR039C, strain RIC1, active compounds read low 1.01 | locus YLR058C, strain SHM2, active compounds read low 1.01 | locus YLR102C, strain apc9, active compounds read low 0.999 | locus YLR113W, strain HOG1, active compounds read low 1.06 | locus YLR221C, strain rsa3, active compounds read low 0.984 | locus YLR258W, strain gsy2, active compounds read low 0.985 | locus YLR262C, strain YPT6 (second series), active compounds read low 0.978 | locus YLR262C, strain YPT6, active compounds read low 1.06 | locus YLR268W, strain sec22, active compounds read low 0.98 | locus YLR320W, strain mms22, active compounds read low 0.948 | locus YLR330W, strain CHS5, active compounds read low 1.01 | locus YLR342W, strain FKS1 (second series), active compounds read low 0.987 | locus YLR342W, strain FKS1, active compounds read low 1 | locus YLR357W, strain rsc2, active compounds read low 0.967 | locus YLR370C, strain arc18, active compounds read low 0.98 | locus YLR371W, strain rom2, active compounds read low 0.994 | locus YLR384C, strain iki3, active compounds read low 0.972 | locus YLR418C, strain cdc73, active compounds read low 0.997 | locus YML016C, strain PPZ1, active compounds read low 1.01 | locus YML032C, strain rad52, active compounds read low 1.01 | locus YML120C, strain ndi1, active compounds read low 0.977 | locus YML124C, strain tub3, active compounds read low 0.994 | locus YMR058W, strain fet3, active compounds read low 0.986 | locus YMR078C, strain ctf18, active compounds read low 0.996 | locus YMR125W, strain sto1, active compounds read low 0.975 | locus YMR129W, active compounds read low 0.97 | locus YMR205C, strain PFK2, active compounds read low 0.935 | locus YMR223W, strain ubp8, active compounds read low 1.02 | locus YMR231W, strain pep5, active compounds read low 0.979 | locus YMR263W, strain SAP30, active compounds read low 1.02 | locus YMR307W, strain GAS1, active compounds read low 1.08 | locus YNL067W, strain RPL9B, active compounds read low 1.01 | locus YNL071W, strain lat1, active compounds read low 0.956 | locus YNL128W, strain TEP1, active compounds read low 1.01 | locus YNL183C, strain NPR1, active compounds read low 1 | locus YNL209W, strain ssb2, active compounds read low 0.99 | locus YNL233W, strain BNI4, active compounds read low 1.01 | locus YNL248C, strain rpa49, active compounds read low 0.961 | locus YNL250W, strain rad50, active compounds read low 1.01 | locus YNL271C, strain bni1, active compounds read low 0.998 | locus YNL298W, strain CLA4, active compounds read low 1 | locus YNL307C, strain MCK1, active compounds read low 0.997 | locus YNL322C, strain KRE1 (second series), active compounds read low 0.983 | locus YNR049C, strain mso1, active compounds read low 0.967 | locus YNR052C, strain pop2, active compounds read low 1 | locus YOL006C, strain TOP1, active compounds read low 1.03 | locus YOL012C, strain htz1 1.06 | locus YOL147C, strain pex11, active compounds read low 0.994 | locus YOR001W, strain rrp6, active compounds read low 0.98 | locus YOR061W, strain CKA2, active compounds read low 1.02 | locus YOR069W, strain VPS5, active compounds read low 1.01 | locus YOR070C, strain gyp1, active compounds read low 1 | locus YOR080W, strain dia2, active compounds read low 0.926 | locus YOR083W, strain WHI5, active compounds read low 0.987 | locus YOR106W, strain vam3, active compounds read low 1.01 | locus YOR136W, strain idh2, active compounds read low 0.988 | locus YOR144C, strain elg1, active compounds read low 1 | locus YOR184W, strain ser1, active compounds read low 0.987 | locus YOR231W, strain MKK1, active compounds read low 1.05 | locus YOR265W, strain rbl2, active compounds read low 0.993 | locus YOR270C, strain vph1, active compounds read low 0.958 | locus YOR290C, strain snf2, active compounds read low 0.995 | locus YOR316C, strain cot1, active compounds read low 0.992 | locus YPL051W, strain arl3, active compounds read low 1.01 | locus YPL078C, strain atp4, active compounds read low 1 | locus YPL106C, strain sse1, active compounds read low 0.943 | locus YPL240C, strain hsp82, active compounds read low 0.991 | locus YPL241C, strain CIN2, active compounds read low 1.01 | locus YPL256C, strain CLN2, active compounds read low 1.07 | locus YPR119W, strain clb2, active compounds read low 1 | locus YPR141C, strain kar3, active compounds read low 1 | locus YPR163C, strain tif3, active compounds read low 0.985 | locus YPR167C, strain met16, active compounds read low 1 | strain wtn01, active compounds read low 0.96
